For 14 compounds, NF-kB reporter, IRF reporter and viability score results are on record in the supplement of paper PMC10646978.

What all share (conditions): modulator concentration 10 µM
Experiment [1] relates to RAW-Dual (murine macrophage reporter line). Description: NF-kB reporter (SEAP) activity fold change vs agonist alone; higher = enhanced NF-kB activity. The method in brief: (§1)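 RAW-Dual murine macrophage reporter cells were plated at 50 000 per well in 384-well plates, pin-transferred compound to 10 μM final, and pre-incubated for 1 hour at 37 °C before a PRR agonist was added and the cells incubated overnight. NF-κB activity was read from supernatant SEAP with QUANTI-Blue at 620 nm absorbance, and IRF activity from Lucia luciferase with QUANTI-Luc by luminescence. Each signal was expressed as fold change by dividing by the mean agonist-only control on the same plate. Two replicate plates were averaged, with errors obtained by propagation.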

For experiment [2] the test system is unchanged. The experiment is described as follows: IRF reporter (Lucia luciferase) activity fold change vs agonist alone; higher = enhanced IRF activity. Summed up:
as §1

Experiment [3] shares this test system. Description: viability score (confluency relative to resting cells, overnight) (fraction); higher = more viable, active = viable (0.7 or more). Summed up:
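Overnight exposure to 10 μM final compound was carried out on RAW-Dual macrophages in 384-well plates. IncuCyte software generated two confluency masks over all wells imaged with IncuCyte. The viability score gives confluency in relation to resting cells. A compound met the cutoff if each mask exceeded 70% of resting cells.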

[4] abbreviates: agonist: CpG ODN 1826 0.5 ug/mL.

Molecules are shown by their SMILES. ± gives the standard deviation.

In the case of `COc1ccc(S(=O)(=O)NCc2ccnc(N3CCOCC3)n2)cc1Cl`, the NF-kB reporter in experiment [1] (setting [4]) was 1.02 ± 0.052; in experiment [1] (agonist: LPS 0.1 ug/mL), 1.02 ± 0.08; in experiment [1] (agonist: MPLA […]), 0.919 ± 0.1. Besides, the figures for the IRF reporter in experiment [2] (agonist: 3'3'-cGAMP 10 ug/mL), in experiment [2] (agonist: LPS 0.1 ug/mL) and in experiment [2] (agonist: MPLA […]) were 1.07 ± 0.06, 1.07 ± 0.079 and 1.08 ± 0.4, respectively. In experiment [3], the viability score is 1 (active).

With `Cc1c(OCC(=O)OC(C)C)ccc2c3c(c(=O)oc12)CCCC3`, the NF-kB reporter was 0.794 ± 0.063 in experiment [1] (setting [4]), 0.883 ± 0.14 in experiment [1] (agonist: LPS 0.1 ug/mL) and 1.21 ± 0.12 in experiment [1] (agonist: MPLA […]). In addition, the IRF reporter in experiment [2] (agonist: 3'3'-cGAMP 10 ug/mL) amounted to 0.949 ± 0.086; in experiment [2] (agonist: LPS 0.1 ug/mL) it was 1.49 ± 0.095; in experiment [2] (agonist: MPLA […]), 1.71 ± 0.24. The viability score in experiment [3] is 1.01 (active).

As to `CC(=O)NC(c1ccccc1)c1c(OC(=O)COc2ccccc2)ccc2ccccc12` (stereo not drawn), the values for the NF-kB reporter in experiment [1] (setting [4]), in experiment [1] (agonist: LPS 0.1 ug/mL) and in experiment [1] (agonist: MPLA […]) were 0.73 ± 0.062, 0.878 ± 0.049 and 0.714 ± 0.044, respectively. Moreover, the IRF reporter came out at 1.24 ± 0.062 in experiment [2] (agonist: 3'3'-cGAMP 10 ug/mL), 0.987 ± 0.08 in experiment [2] (agonist: LPS 0.1 ug/mL) and 0.948 ± 0.12 in experiment [2] (agonist: MPLA […]). In experiment [3], the viability score is 1.01 (active).

For `N#C[C@@H]1C[C@@H]2C[C@@H]2N1C(=O)[C@@H](N)C12CC3CC(CC(O)(C3)C1)C2.O`, the figures for the NF-kB reporter in experiment [1] (setting [4]), in experiment [1] (agonist: LPS 0.1 ug/mL) and in experiment [1] (agonist: MPLA […]) were 1.06 ± 0.083, 0.968 ± 0.15 and 0.955 ± 0.024, respectively. Also, the IRF reporter in experiment [2] (agonist: 3'3'-cGAMP 10 ug/mL) came out at 0.956 ± 0.066; in experiment [2] (agonist: LPS 0.1 ug/mL) it was 0.921 ± 0.068; in experiment [2] (agonist: MPLA […]) it was 0.871 ± 0.074. Moreover, in experiment [3], the viability score is 0.999 (active).

In the case of `CC1C(C#N)=C(N)OC2=C1C(=O)CC(C)(C)C2` (stereo not drawn), the NF-kB reporter came out at 1.01 ± 0.083 in experiment [1] (setting [4]), 0.965 ± 0.12 in experiment [1] (agonist: LPS 0.1 ug/mL) and 0.96 ± 0.09 in experiment [1] (agonist: MPLA […]). Further, the IRF reporter in experiment [2] (agonist: 3'3'-cGAMP 10 ug/mL) is 0.917 ± 0.072; in experiment [2] (agonist: LPS 0.1 ug/mL) it was 1.28 ± 0.23; in experiment [2] (agonist: MPLA […]) it was 1.47 ± 0.35. Further, the viability score in experiment [3] was 1.02 (active).

As to `Cc1cccc(-c2nn3c(c2-c2ccnc4ccc(C(N)=O)cc24)CCC3)n1`, the NF-kB reporter in experiment [1] (setting [4]) came out at 1.08 ± 0.046; in experiment [1] (agonist: LPS 0.1 ug/mL), 1.22 ± 0.1; in experiment [1] (agonist: MPLA […]), 1.46 ± 0.12. Also, the values for the IRF reporter in experiment [2] (agonist: 3'3'-cGAMP 10 ug/mL), in experiment [2] (agonist: LPS 0.1 ug/mL) and in experiment [2] (agonist: MPLA […]) were 0.903 ± 0.042, 0.976 ± 0.16 and 1.12 ± 0.28, respectively. The viability score in experiment [3] is 0.99 (active).

For `O=C(O)C1C(c2ccccc2)C(C(=O)OCc2ccccc2)C1c1ccccc1` (stereo not drawn), the NF-kB reporter turned out to be 0.926 ± 0.089 in experiment [1] (setting [4]), 1.09 ± 0.062 in experiment [1] (agonist: LPS 0.1 ug/mL) and 1.05 ± 0.079 in experiment [1] (agonist: MPLA […]). For the same compound, the IRF reporter was 1.03 ± 0.078 in experiment [2] (agonist: 3'3'-cGAMP 10 ug/mL), 1.24 ± 0.087 in experiment [2] (agonist: LPS 0.1 ug/mL) and 1.03 ± 0.076 in experiment [2] (agonist: MPLA […]). Moreover, the viability score in experiment [3] is 1.01 (active).

Turning to `Cc1ccc(O)c([C@H](CCN(C(C)C)C(C)C)c2ccccc2)c1.O=C(O)[C@H](O)[C@@H](O)C(=O)O`, the figures for the NF-kB reporter in experiment [1] (setting [4]), in experiment [1] (agonist: LPS 0.1 ug/mL) and in experiment [1] (agonist: MPLA […]) were 0.67 ± 0.061, 0.881 ± 0.081 and 1.26 ± 0.089, respectively. In addition, the IRF reporter is 0.656 ± 0.042 in experiment [2] (agonist: 3'3'-cGAMP 10 ug/mL), 0.951 ± 0.051 in experiment [2] (agonist: LPS 0.1 ug/mL) and 0.729 ± 0.073 in experiment [2] (agonist: MPLA […]). Besides, in experiment [3], the viability score was 0.979 (active).

On to `COc1ccc(CNC2CCCc3ccccc32)cc1OC` (stereo not drawn), for which the NF-kB reporter in experiment [1] (setting [4]) came to 0.648 ± 0.24; in experiment [1] (agonist: LPS 0.1 ug/mL), 1.1 ± 0.09; in experiment [1] (agonist: MPLA […]) it was 0.981 ± 0.11. Further, the IRF reporter was 0.713 ± 0.026 in experiment [2] (agonist: 3'3'-cGAMP 10 ug/mL), 1.12 ± 0.14 in experiment [2] (agonist: LPS 0.1 ug/mL) and 1.5 ± 0.29 in experiment [2] (agonist: MPLA […]). Also, in experiment [3], the viability score was 0.508 (inactive).

In the case of `Cc1cc(C)n(CCC(=O)N2CCc3nc4ccc(F)cn4c(=O)c3C2)n1`, the NF-kB reporter in experiment [1] (setting [4]) is 1.02 ± 0.051; in experiment [1] (agonist: LPS 0.1 ug/mL), 0.938 ± 0.098; in experiment [1] (agonist: MPLA […]), 1.01 ± 0.1. The IRF reporter is 1.03 ± 0.06 in experiment [2] (agonist: 3'3'-cGAMP 10 ug/mL), 1.27 ± 0.079 in experiment [2] (agonist: LPS 0.1 ug/mL) and 1.21 ± 0.12 in experiment [2] (agonist: MPLA […]). In addition, in experiment [3], the viability score is 1 (active).

Turning to `COc1ccc(CN(CCN(C)C)c2ccccn2)cc1.O=C(O)C=CC(=O)O`, the NF-kB reporter in experiment [1] (setting [4]) is 0.857 ± 0.065; in experiment [1] (agonist: LPS 0.1 ug/mL), 0.954 ± 0.051; in experiment [1] (agonist: MPLA […]), 1.01 ± 0.021. The IRF reporter is 0.982 ± 0.054 in experiment [2] (agonist: 3'3'-cGAMP 10 ug/mL), 0.915 ± 0.097 in experiment [2] (agonist: LPS 0.1 ug/mL) and 0.897 ± 0.07 in experiment [2] (agonist: MPLA […]). In addition, the viability score in experiment [3] is 1 (active).

As for `Cl.O=S(=O)(c1cccc2cnccc12)N1CCCNCC1`, the NF-kB reporter in experiment [1] (setting [4]) amounted to 0.76 ± 0.1; in experiment [1] (agonist: LPS 0.1 ug/mL) it was 1.01 ± 0.27; in experiment [1] (agonist: MPLA […]), 1.06 ± 0.06. Besides, the IRF reporter in experiment [2] (agonist: 3'3'-cGAMP 10 ug/mL) turned out to be 0.825 ± 0.033; in experiment [2] (agonist: LPS 0.1 ug/mL) it was 0.85 ± 0.15; in experiment [2] (agonist: MPLA […]) it was 0.558 ± 0.083. Further, in experiment [3], the viability score is 0.992 (active).

In the case of `C=C(C)COc1ccc(-c2ncncc2-c2ccccc2)c(O)c1`, the NF-kB reporter in experiment [1] (setting [4]) turned out to be 1.08 ± 0.18; in experiment [1] (agonist: LPS 0.1 ug/mL), 0.985 ± 0.088; in experiment [1] (agonist: MPLA […]), 0.963 ± 0.082. Further, the IRF reporter in experiment [2] (agonist: 3'3'-cGAMP 10 ug/mL) was determined as 0.996 ± 0.029; in experiment [2] (agonist: LPS 0.1 ug/mL) it was 1.14 ± 0.17; in experiment [2] (agonist: MPLA […]), 1.27 ± 0.13. For the same compound, the viability score in experiment [3] was 1 (active).

Take `O=C1CN(C(=O)c2cc3ccccc3o2)c2ccccc2N1`: the results for the NF-kB reporter in experiment [1] (setting [4]), in experiment [1] (agonist: LPS 0.1 ug/mL) and in experiment [1] (agonist: MPLA […]) were 1.1 ± 0.35, 1.01 ± 0.052 and 1.21 ± 0.1, respectively. Moreover, the IRF reporter in experiment [2] (agonist: 3'3'-cGAMP 10 ug/mL) came out at 0.992 ± 0.035; in experiment [2] (agonist: LPS 0.1 ug/mL) it was 1.03 ± 0.14; in experiment [2] (agonist: MPLA […]), 1.1 ± 0.14. Besides, the viability score in experiment [3] was 0.998 (active).
